# Screening results as filed in PubChem.
# Shown are actives, neighbours in structure and some others; about 3.3% of the full set was active somewhere.
# Calb biofilm kill: clotrimazole potentiators killing Candida biofilms, primary screen, with clotrimazole, Alamar Blue | actives 0.14% (n = 85,000) | C. albicans biofilm + clotrimazole | inhibition, % at 6 µM | AID 834, 2007;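 active means inhibition above 20%; inactive means inhibition below 20%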;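 further: preformed 24 hr biofilms exposed to compound for 48 hr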
# ERb coact inh: inhibitors of ERβ-SRC1 coactivator interaction, primary screen, biochemical, TR-FRET, ERβ LBD, SRC-1 peptide | TR-FRET ER-beta LBD / SRC1-Cy5 peptide binding; receptor agonist-loaded with 1 µM estradiol | Estrogen receptor beta (Homo sapiens), Q92731 | actives 1.3% (n = 86,000) | inhibition, % at 25.6 µM;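 active means compounds whose percent inhibition of the receptor-coactivator binding signal exceeds about 50% in the single-dose screen, limit read from the data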
# ERa coact pot: enhancers of ERα–SRC-1 coactivator binding, primary screen, biochemical, TR-FRET, ERα LBD, low estradiol. coactivator binding (% of control), % at 25.6 µM. TR-FRET ERalpha-LBD/SRC-Cy5 coactivator binding, 2 h; 100 = basal binding, no effect. Estrogen receptor (Homo sapiens), P03372. actives 1.3% (n = 86,000); in the data active means activity above about 200%;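 further: binding measured in presence of low estradiol as agonist stimulus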
# Target sequence (P03372 whole entry, looked up, the tested form may be a part): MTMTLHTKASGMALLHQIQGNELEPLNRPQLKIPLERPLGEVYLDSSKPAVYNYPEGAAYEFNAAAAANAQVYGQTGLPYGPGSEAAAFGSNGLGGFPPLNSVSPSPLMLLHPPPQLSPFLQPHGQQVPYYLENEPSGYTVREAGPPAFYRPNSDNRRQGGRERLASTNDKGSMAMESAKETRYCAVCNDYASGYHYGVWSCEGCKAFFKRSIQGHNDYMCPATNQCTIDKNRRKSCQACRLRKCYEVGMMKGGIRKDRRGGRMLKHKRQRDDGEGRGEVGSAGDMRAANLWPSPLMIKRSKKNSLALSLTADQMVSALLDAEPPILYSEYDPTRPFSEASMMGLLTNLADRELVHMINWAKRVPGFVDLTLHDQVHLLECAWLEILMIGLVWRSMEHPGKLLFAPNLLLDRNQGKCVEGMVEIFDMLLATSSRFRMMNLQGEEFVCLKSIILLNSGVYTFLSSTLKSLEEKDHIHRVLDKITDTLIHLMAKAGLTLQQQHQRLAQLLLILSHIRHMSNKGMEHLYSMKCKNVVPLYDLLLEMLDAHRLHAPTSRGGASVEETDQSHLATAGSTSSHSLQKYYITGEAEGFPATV
# ERa coact inh: ERα–SRC-1 coactivator interaction inhibitors, primary screen, biochemical, TR-FRET, ERα LBD, estradiol-bound; TR-FRET ER-alpha LBD / SRC-1 peptide; inhibition, % at 25.6 µM; actives 1.7% (n = 86,000); in the data active means inhibition above about 50%
# Smad3 FoxH1 inh: Smad3/FoxH1 peptide binding inhibitors, primary screen, biochemical, TR-FRET | Mothers against decapentaplegic homolog 3 (Homo sapiens), P84022 | TR-FRET Smad3/Dy647-FoxH1 peptide binding, europium anti-His | inhibition, % at 25 µM | actives 0.29% (n = 88,000);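 active means compounds that reduce the energy-transfer binding signal between the protein and its labelled peptide by more than half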
# FAK blocker: FAK kinase inhibitors, primary screen, biochemical | actives 0.84% (n = 97,000) | AID 727, 2007 | Focal adhesion kinase 1 (Homo sapiens), Q05397 | biochemical FAK kinase activity assay | inhibition, %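 (tested at 7 µM)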
# FAK inh confirm: FAK kinase inhibitors, retest, confirmation, biochemical | shares compounds with FAK blocker | FAK kinase biochemical inhibition assay | inhibition, % at 7 µM | actives 28% (n = 750) | AID 794, 2007
# Numbers stand for hits; 0 = inactive; - = no result given; [ ] = another dose, or the depositor's remark. Unless noted, no stated cut-off is given here; in the data, active means inhibition above about 19%; inactive means the rest.
SMILES,Calb biofilm kill,ERb coact inh,ERa coact pot,ERa coact inh,Smad3 FoxH1 inh,FAK blocker,FAK inh confirm
COc1ccc(O)c(/C=N/NC(=O)c2ccc(OCc3cccc(Br)c3)cc2)c1,-,-,-,-,-,19,0
O=C(Nc1ccc2c(c1)OCCO2)c1cccc2nc3ccccc3nc12,-,-,-,-,-,38,0
Cc1ccc(C(C(=O)NCc2ccco2)N(C(=O)CNC(=O)c2cccs2)c2c(C)cc(C)cc2C)cc1 (centres undefined),-,-,-,-,-,0,-
N=c1n(CCN2CCOCC2)c2ccccc2n1CC(=O)c1ccc(Cl)c(Cl)c1,0,0,0,0,0,95,0
O=C(Nc1ccc(-c2nc3ccc(NC(=O)c4cccs4)cc3[nH]2)cc1)c1cccs1,0,55,0,91[fluorescence artefact?],54[fluorescence artefact?],53,47
O=C(O)c1ccc(NC(CSCc2cccc(F)c2)C(=O)O)c([N+](=O)[O-])c1 (centres undefined),0,0,0,0,0,0,-
O=C(N/N=C/c1ccc2ccccc2c1)c1ccc(COc2ccc3c(c2)CCC3)o1,-,-,-,-,-,33,24
c1ccc(CNc2ncnc3sc4c(c23)CCC4)nc1,0,0,0,0,0,20,0
Cc1ccccc1-n1c(SCc2ccccn2)nc2n[nH]c(C)c2c1=N,-,-,-,-,-,30,0
Cc1nc([N+](=O)[O-])cn1-c1nc2ccccn2c1[N+](=O)[O-],-,-,-,-,0,-,-
N#Cc1cc2c(nc1SCC(=O)Nc1sc3c(c1C#N)CCC3)CCC2,0,0,0,0,0,0,-
COc1ccc(COc2ccsc2C(=O)Nc2ccc(Cl)c(Cl)c2)cc1,-,-,-,-,-,25,0
COc1cc(-c2cc(OC)c3c(C)oc(C)c3c(=O)c2)ccc1O,0,0,0,0,0,20,0
Cc1ccc(NC(=O)CN2C(=O)S/C(=C/c3ccc(-c4cc(C(=O)O)ccc4C)o3)C2=O)cc1C,0,73,237[fluorescence artefact?],66,0,75,0
COc1ccc(C(=O)NCC(=O)OCc2cccc(Br)c2)cc1,-,-,-,-,-,0,-
CCCN1CCCc2cc(CN)ccc21,0,54[fluorescence artefact?],0,0,53,24,0
CSc1nc(NCc2ccccc2)c2c3c(sc2n1)CN(C)CC3,-,-,-,-,-,21,0
O=C1NC2(CCCCC2)NN1c1ccccc1,0,0,0,0,0,0,-
N#Cc1cccc(NC(=O)CSc2ccc3c4c(cccc24)C(=O)c2ccccc2-3)c1,-,-,-,-,-,27,22
Cc1nc(NCc2ccco2)c2oc3ccccc3c2n1,-,-,-,-,-,24,0
NC(=O)C[C@@H](N)c1nn[nH]n1,-,-,-,-,0,-,-
CC(=O)c1c(C(C)=O)c(C)n(C2CCCCC2)c1C,0,0,0,0,0,0,-
C[C@H]1CCC/C=C\[C@@H]2C[C@H](OC(=O)CN(C)C)C[C@H]2[C@@H](O)/C=C\C(=O)O1,-,-,-,-,0,-,-
CC(C)(C)NS(=O)(=O)c1ccc(NC(=O)C(Sc2ccccc2)c2ccccc2)cc1 (centres undefined),-,-,-,-,-,0,-
Oc1ccc2ccccc2c1C=Nc1ccc(N2CCOCC2)cc1,0,0,0,0,0,46,49
COc1ccc(N2Cc3cccc(C(=O)N4CCN(C(=O)c5ccco5)CC4)c3C2=O)cc1,0,68,0,71,0,49,0
O=C1NC(=O)[C@@H]2C3c4ccccc4C=CN3[C@H](C(=O)c3cccs3)[C@H]12 (some centres undefined),0,0,0,0,0,20,0
Nc1nc(=O)c2[nH]cnc2n1O,-,-,-,-,0,-,-
O=C(Nc1nnc(C2CC2)s1)c1ccncc1,0,0,0,0,0,0,-
CCCSc1nc(C)c(-c2csc(C(C#N)=C3CCCC3)n2)cc1C#N,0,0,0,69,0,28,0
